From PubChem BioAssay (EPA / NIEHS)
Calls of active or inactive are those of the source. The calls were made as follows: active = hit-call score of the fitted dose curve at least 0.9, where 1 is the maximum; inactive = score below 0.9.

What follows are compounds tested on Cytochrome P450 2C19 (Homo sapiens) (UniProt P33261) (assay: LTEA_HepaRG_CYP2C19: Life Technologies and Expression Analysis (LTEA) Assay for CYP2C19 using HepaRG (AID 2283482)). Conditions: mRNA level, 48 h; actives raise or lower the signal.
Sequence of Cytochrome P450 2C19 (Homo sapiens) (P33261 whole entry, looked up): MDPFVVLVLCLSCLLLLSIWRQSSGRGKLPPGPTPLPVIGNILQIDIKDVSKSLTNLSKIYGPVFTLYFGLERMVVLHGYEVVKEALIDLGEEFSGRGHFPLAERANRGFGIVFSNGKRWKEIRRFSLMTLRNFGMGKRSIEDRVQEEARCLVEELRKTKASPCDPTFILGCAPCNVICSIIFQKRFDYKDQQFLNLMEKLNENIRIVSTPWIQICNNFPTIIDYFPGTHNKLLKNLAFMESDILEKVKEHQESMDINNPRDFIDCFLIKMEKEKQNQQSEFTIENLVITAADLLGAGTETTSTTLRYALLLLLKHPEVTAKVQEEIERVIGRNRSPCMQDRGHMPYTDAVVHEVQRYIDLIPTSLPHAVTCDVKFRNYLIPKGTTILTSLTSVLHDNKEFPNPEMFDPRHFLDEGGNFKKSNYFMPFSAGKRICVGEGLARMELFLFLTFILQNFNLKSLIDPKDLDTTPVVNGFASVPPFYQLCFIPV
Method: LTEA_HepaRG is a cell based, multiplexed-readout assay that uses HepaRG, a human liver cell line, with measurements taken at 48 hours after chemical dosing on a 96-well plate.LTEA_HepaRG_CYP2C19 is one of 102 assay component(s) measured in the LTEA HepaRG cell culture assay. It is a marker of NR mediated metabolism.Data from the assay component LTEA_HepaRG_CYP2C19 was analyzed into 1 endpoint. This assay endpoint, LTEA_HepaRG_CYP2C19, was analyzed with bidirectional fitting relative to DMSO as the negative control and baseline of activity. Using a type of inducible reporter, measures of mRNA induction for gain or loss-of-signal activity can be used to understand regulation of transcription factor activity. To generalize the intended target to other relatable targets, this assay endpoint is annotated to the cyp intended target family, where the subfamily is xenobiotic metabolism.
A total of 1060 chemcials from the ToxCast library were tested in eight-point concentration-response experiments. Cell culture and cytotoxicity assays were conducted at Thermo Fisher Scientific's Custom Services facility (Madison, WI). A single lot of human HepaRG cells (Thermo Fisher Scientific, Frederick, MD) was used for the cell culture experiments. 96-well format collagen type I coated plates of human HepaRG cells were prepared using established methods. Briefly, cryopreserved HepaRG cells were thawed, plated at a density of approximately 100,000 cells/well in HepaRG Thaw, Plate, and General Purpose media (HPRG770, Thermo Fisher Scientific), and incubated for 48 hours. 0.5% DMSO was selected as vehicle control to balance the requisite need of DMSO in HepaRG cultures to maintain differentiation (for example, baseline metabolism, proportions of hepatocytes vs. cholangiocytes), while enabling further hepatic receptor pathway activation (for example, PXR and CAR) in response to chemical exposure. 48 hours after plating, the culture medium was replaced with HepaRG Serum-Free Incudtion Media. Cells were exposed to each test chemical in duplicate and maintained in CO2 incubators for another 48 hours. Chemical plates were thawed to room temperature and 200x concentrations of treatment groups were prepared. 8-point conentration-reponse curves were made with the highest exposure at 100 uM, followed by half-log dilutions, all in 0.5% DMSO. Each test plate contained variouse controls, induction positive controls (1mM phenobarbital), cytotoxicity positive controls ([…] aflatoxin B1), vehicle controls (0.5% DMSO), and total lysis controls (0.5% DMSO). Cell morphology images were taken using an Essen IncuCyte FLR automated microscope, with six 96-well plates imaged in about 24 minutes. Images were captured and exported and JPEG files. Spent culture media was transfered to black-well plates for the LDH assay, and remaining media was sorted at -80 C for later use. Cells were treated with RLT buffer and frozen until shipped for gene expression analysis. Total RNA was isolated from the cell suspension in 75 uL of Buffer RLT (Qiagen, Germantown, MD 20874) by Quintiles/Expression Analysis (Durham, NC) using a custom isolation procedure. Total RNA from each plate well was transferred to a preamplification plate. Fluidigm's 96.96 Dynamic ArrayTM (Fluidigm, Amsterdam, the Netherlands) technology was used for gene expression analyses by quantitative reverse transcription polymerase chain reaction (qRT-PCR, performed by Quintiles/Expression Analysis, Durham, NC)89. Standard TaqManTM Assays (Applied Biosystems/ThermoFisher Scientific, Foster City, CA) were used to assess the expression of 93 genes selected based on their selectivity and sensitivity to important hepatic receptors known to be modulated by environmental chemicals; importance in human hepatocyte functionality; and hepatotoxicity. […]

Compound	AC50	outcome
ClC(Cl)=C(c1ccc(Cl)cc1)c1ccc(Cl)cc1	7.61 µM (active)	–
CCOC(=O)C(O)(c1ccc(Cl)cc1)c1ccc(Cl)cc1	–	inactive
Oc1ccc(Cl)cc1Cl	–	inactive
C1CC2OC2CC1C1CO1 (stereo not given)	–	inactive
CO/C=C(/C(=O)OC)c1ccccc1COc1cccc(C(F)(F)F)n1	8.79 µM (active)	–
CC(C)(c1ccccc1)c1ccc(O)cc1	–	inactive
CC#Cc1cc(C)nc(Nc2ccccc2)n1	24.9 µM (active)	–
CC1=C2C[C@H]3[C@@H](CC=C4C[C@@H](O)CC[C@@]43C)[C@@H]2CC[C@]12O[C@@H]1C[C@H](C)CN[C@H]1[C@H]2C	–	inactive
Oc1ccc(C(c2ccc(O)cc2)(C(F)(F)F)C(F)(F)F)cc1	85.8 µM (active)	–
CC(c1ccc(O)cc1)(c1ccc(O)cc1)c1ccc(O)cc1	29 µM (active)	–
CCNc1nc(NC(C)C)nc(SC)n1	2.45 µM (active)	–
Cc1cc(O)ccc1Cl	–	inactive
Oc1c(Cl)c(Cl)c(Cl)c(Cl)c1Cl	4.27 µM (active)	–
O=NN(c1ccccc1)c1ccccc1	7.3 µM (active)	–
Cc1cc2c3c(c1)C(c1ccccc1)=N[C@@H](NC(=O)c1ccncc1)C(=O)N3CC2	3.58 µM (active)	–
ClC1=C(Cl)[C@]2(Cl)[C@@H]3[C@H]4C[C@H]([C@@H]5O[C@H]45)[C@@H]3[C@@]1(Cl)C2(Cl)Cl	2.63 µM (active)	–
Cc1ccc(O)c(C)c1	–	inactive
CC(C)C(=O)OCC(C)(C)C(OC(=O)C(C)C)C(C)C (stereo not given)	–	inactive
CCCCCCCCCc1ccc(O)cc1	–	inactive
c1cc2ccc3cccc4ccc(c1)c2c34	4.34 µM (active)	–

Compound	AC50	outcome
ClC1=C(Cl)[C@]2(Cl)[C@@H]3[C@@H]4C[C@@H]([C@H]5O[C@@H]45)[C@@H]3[C@@]1(Cl)C2(Cl)Cl	12.3 µM (active)	–
Clc1ccc(C(Cl)(Cl)Cl)cc1	–	inactive
CN(C)c1nc(=O)n(C2CCCCC2)c(=O)n1C	–	inactive
CCCN(CCC)N=O	–	inactive
CCCCCCCCCC[N+](C)(C)CCCCCCCCCC	–	inactive
O=S(=O)(O)C(F)(F)C(F)(F)C(F)(F)C(F)(F)C(F)(F)C(F)(F)F	32 µM (active)	–
O=C(O)C(F)(F)C(F)(F)C(F)(F)C(F)(F)C(F)(F)C(F)(F)C(F)(F)C(F)(F)F	87.1 µM (active)	–
Clc1ccc(Cl)cc1	–	inactive
CCC(C)(CC)c1cc(NC(=O)c2c(OC)cccc2OC)on1	2.36 µM (active)	–
NS(=O)(=O)C(F)(F)C(F)(F)C(F)(F)C(F)(F)C(F)(F)C(F)(F)C(F)(F)C(F)(F)F	9.68 µM (active)	–
Clc1ccc(C(c2ccccc2Cl)C(Cl)(Cl)Cl)cc1 (stereo not given)	1.76 µM (active)	–
CCCCCCOC(=O)c1ccccc1C(=O)OCCCCCC	–	inactive
C[C@]12CCC(=O)C=C1CC[C@@H]1[C@@H]2CC[C@@]2(C)[C@H]1CC[C@]2(C)O	0.207 µM (active)	–
O=C(O)C(F)(F)C(F)(F)C(F)(F)C(F)(F)C(F)(F)C(F)(F)C(F)(F)C(F)(F)C(F)(F)F	81.1 µM (active)	–
O=C(NC(=O)c1cc(F)c(F)cc1Cl)Nc1cc(F)ccc1N1CCC(C(=O)O)CC1	–	inactive
C=CC(=O)NCNC(=O)C=C	–	inactive
N#Cc1ccc(N(CC(N)=O)CC(F)(F)F)cc1C(F)(F)F	19.3 µM (active)	–
CCCCCCCCOC(=O)c1ccccc1C(=O)OCCCCCCCC	–	inactive
COS(=O)(=O)OC	–	inactive
CCOCCOC(C)=O	–	inactive
